For 12 molecules, growth results are on record in PubChem BioAssay (NCI).

Compounds without any hit were thinned out: in the full panel of roughly 83,000, 20% have a hit.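 48-hour exposure, single concentration, 96-well plates; percent growth endpoint where 0 means no net growth. Active: below 10.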 A number with no mark means an inactive call. Calls of active or inactive are those of the source.

Among the test systems are SK-MEL-2 melanoma; EKVX NSCLC; SN12C renal; UO-31 renal; TK-10 renal; ACHN renal; CAKI-1 renal; A498 renal; CCRF-CEM leukemia; MOLT-4 leukemia; SR leukemia; RPMI-8226 leukemia; OVCAR-8 ovarian; OVCAR-5 ovarian; SK-OV-3 ovarian; IGROV1 ovarian; OVCAR-3 ovarian; HS 578T breast; NCI/ADR-RES ovarian; OVCAR-4 ovarian.
Common to all, as to assay: NCI-60 one-dose screen, 48 h (100 = growth as untreated, 0 = no growth, -100 = all killed)
Details in all cases: 10 µM unless noted

As to `Cc1c(C(=O)Nc2ccccc2F)sc2c(=O)[nH]cnc12`, the growth is 53.9% in the assay on SK-MEL-2 melanoma; 91% in the assay with EKVX NSCLC; 96.2% in the assay on SN12C renal; 74.6% with UO-31 renal; 90.8% in the assay on TK-10 renal; 102% in the assay with ACHN renal. Besides, the growth in the assay with CAKI-1 renal was 74.7%; with A498 renal, 99.6%; with CCRF-CEM leukemia, 90.4%; in the assay with MOLT-4 leukemia it was 82%; with SR leukemia it was 28.5%; in the assay with RPMI-8226 leukemia, 96.7%. Besides, the growth in the assay with OVCAR-8 ovarian is 97%; with OVCAR-5 ovarian it was 123%; in the assay on SK-OV-3 ovarian, 97.5%; in the assay with IGROV1 ovarian, 76.4%; in the assay with OVCAR-3 ovarian, 93.7%; with HS 578T breast, 98.2%. Further, the growth in the assay on NCI/ADR-RES ovarian was 66.2%.

`O=C(N/N=C/c1ccccc1O)c1ccncc1`: the growth with SK-MEL-2 melanoma is 55.9%; in the assay with EKVX NSCLC, 36.9%; in the assay on SN12C renal, 78%; in the assay with UO-31 renal it was 33.5%; with TK-10 renal, 57.7%; in the assay on ACHN renal, 56.8%. Further, the growth was 41.3% with CAKI-1 renal; 87.7% in the assay on A498 renal; 29.1% in the assay with CCRF-CEM leukemia; 9.31% (active) with MOLT-4 leukemia; 49.4% in the assay with SR leukemia; 53.9% with RPMI-8226 leukemia. In addition, the growth in the assay on OVCAR-8 ovarian was 52.3%; with OVCAR-5 ovarian it was 71.1%; in the assay on OVCAR-4 ovarian, 48.9%; in the assay with SK-OV-3 ovarian, 63.1%; in the assay on OVCAR-3 ovarian, 18.2%; in the assay on HS 578T breast, 94.3%. Besides, the growth with NCI/ADR-RES ovarian was 38.1%.

With `CC1(C)CN(CCNc2nccc(-c3c(-c4cccc(O)c4)nc4sccn34)n2)S(=O)(=O)N1`, the growth was 24.1% in the assay on SK-MEL-2 melanoma; 108% in the assay with EKVX NSCLC; 57.6% in the assay on SN12C renal; 60.5% in the assay with UO-31 renal; 119% with TK-10 renal; 39.4% in the assay with ACHN renal. The growth was 32.5% in the assay with CAKI-1 renal; 81.7% with A498 renal; 49.6% with CCRF-CEM leukemia; 71.8% in the assay with MOLT-4 leukemia; 17.5% in the assay on SR leukemia; 96.1% in the assay on RPMI-8226 leukemia. Moreover, the growth in the assay with OVCAR-8 ovarian was 103%; in the assay on OVCAR-5 ovarian, 94.1%; in the assay on OVCAR-4 ovarian, 70.9%; with SK-OV-3 ovarian, 44.7%; in the assay with OVCAR-3 ovarian it was 77.5%; in the assay on HS 578T breast, 71.6%. Besides, in the assay on NCI/ADR-RES ovarian, the growth was 111%.

With `CC(C)CCSc1nc(-c2ccc(F)cc2)c(C#N)c(N2CCN(C)CC2)n1`, the growth in the assay with SK-MEL-2 melanoma is 77.4%; in the assay with EKVX NSCLC, 87.8%; in the assay on SN12C renal it was 88.8%; in the assay on UO-31 renal, 51.3%; in the assay on TK-10 renal, 88.2%; with ACHN renal it was 76.5%. Besides, the growth was 60.8% in the assay with CAKI-1 renal; 69.7% with A498 renal; 78.9% in the assay on CCRF-CEM leukemia; 72.5% with MOLT-4 leukemia; 67.5% with SR leukemia; 80% in the assay with RPMI-8226 leukemia. In addition, the growth in the assay with OVCAR-8 ovarian was 83.2%; in the assay on OVCAR-5 ovarian, 91.3%; in the assay on SK-OV-3 ovarian, 87%; with IGROV1 ovarian, 95.2%; with OVCAR-3 ovarian, 93.9%; in the assay on HS 578T breast it was 79.1%. Also, the growth in the assay with NCI/ADR-RES ovarian is 87.2%.

`COc1cc2ncnc(Nc3ccc(S(=O)(=O)Nc4cc(C)on4)cc3)c2cc1OCCCN1CCN(c2ccc([N+](=O)[O-])cc2)CC1`: the growth in the assay with SK-MEL-2 melanoma was 109%; in the assay with EKVX NSCLC, 116%; in the assay on SN12C renal, 102%; in the assay on UO-31 renal, 79.2%; in the assay with TK-10 renal, 103%; in the assay on ACHN renal it was 109%. The growth was 92.8% in the assay with CAKI-1 renal; 110% in the assay on A498 renal; 99.1% in the assay on CCRF-CEM leukemia; 111% with MOLT-4 leukemia; 114% in the assay on SR leukemia; 109% in the assay on RPMI-8226 leukemia. Besides, the growth was 104% with OVCAR-8 ovarian; 106% in the assay on OVCAR-5 ovarian; 99% with SK-OV-3 ovarian; 108% in the assay with IGROV1 ovarian; 103% with OVCAR-3 ovarian; 101% in the assay on HS 578T breast. The growth with NCI/ADR-RES ovarian is 106%.

As for `Oc1ccccc1-c1nnc(COc2ccc(Cl)cc2Cl)o1`, the growth is 37.9% in the assay on SK-MEL-2 melanoma; 31.1% with EKVX NSCLC; 52.6% with SN12C renal; 30.2% with UO-31 renal; 63.7% in the assay with TK-10 renal; 43.5% with ACHN renal. Further, the growth with CAKI-1 renal is 41.5%; in the assay on A498 renal, 89.9%; in the assay with CCRF-CEM leukemia it was 15.5%; with MOLT-4 leukemia it was 19.5%; in the assay on SR leukemia it was 36%; with RPMI-8226 leukemia, 39.4%. In addition, the growth was 36.8% with OVCAR-8 ovarian; 89.1% in the assay on OVCAR-5 ovarian; 49.3% in the assay on OVCAR-4 ovarian; 60.7% in the assay on SK-OV-3 ovarian; 20.2% in the assay with OVCAR-3 ovarian; 78.2% with HS 578T breast. For the same molecule, the growth with NCI/ADR-RES ovarian was 30.6%.

As for `Nc1c(C(=O)Nc2ccccc2)sc2nc3c(cc12)C(=O)CCC3`, the growth with SK-MEL-2 melanoma was 38.7%; in the assay with EKVX NSCLC, 84.6%; with SN12C renal, 59.8%; with UO-31 renal, 71.1%; in the assay with TK-10 renal, 63.6%; in the assay on ACHN renal it was 49.7%. Further, the growth in the assay on CAKI-1 renal is 54.7%; in the assay on A498 renal it was 37.3%; in the assay on CCRF-CEM leukemia, 16.8%; in the assay on MOLT-4 leukemia, 43.4%; in the assay with SR leukemia it was 21.9%; in the assay on RPMI-8226 leukemia, 30.2%. In addition, the growth was 39.9% in the assay on OVCAR-8 ovarian; 59.9% in the assay on OVCAR-5 ovarian; 19.7% with SK-OV-3 ovarian; 36.4% in the assay on IGROV1 ovarian; -19.4% (active) in the assay with OVCAR-3 ovarian; 37.5% in the assay with HS 578T breast. Moreover, in the assay on NCI/ADR-RES ovarian, the growth was -6.39% (active).

In the case of `NS(=O)(=O)c1ccc(CCn2c(SCC(=O)N/N=C/c3cccnc3)nc3ccccc3c2=O)cc1`, the growth in the assay on SK-MEL-2 melanoma was 92%; with EKVX NSCLC, 96%; with SN12C renal, 110%; with UO-31 renal, 83.6%; with TK-10 renal it was 109%; in the assay with ACHN renal, 102%. In addition, the growth in the assay on CAKI-1 renal is 95.6%; in the assay with A498 renal, 85.5%; in the assay on CCRF-CEM leukemia, 60.3%; in the assay on MOLT-4 leukemia it was 68.8%; in the assay with SR leukemia it was 65.3%; in the assay on RPMI-8226 leukemia, 49.7%. The growth in the assay on OVCAR-8 ovarian was 75.1%; in the assay on OVCAR-5 ovarian, 108%; with OVCAR-4 ovarian it was 94.6%; in the assay on SK-OV-3 ovarian, 115%; in the assay on HS 578T breast, 82.7%; in the assay with NCI/ADR-RES ovarian, 105%.

For the molecule `O=[N+]([O-])c1ccc(N=Nc2c(NNc3ccc([N+](=O)[O-])cn3)cc(S(=O)(=O)O)c3ccccc23)nc1`, the growth in the assay with SK-MEL-2 melanoma is 108%; with EKVX NSCLC, 91.1%; in the assay with SN12C renal, 81.5%; in the assay with UO-31 renal, 52.1%; with TK-10 renal, 88.4%; in the assay on ACHN renal, 57.4%. Also, the growth was 64.1% in the assay on CAKI-1 renal; 77.2% in the assay on A498 renal; 65.1% in the assay with CCRF-CEM leukemia; 70.9% with MOLT-4 leukemia; 47.2% in the assay with SR leukemia; 90% in the assay on RPMI-8226 leukemia. In addition, the growth is 67.5% in the assay on OVCAR-8 ovarian; 91.4% in the assay with OVCAR-5 ovarian; 78% in the assay on SK-OV-3 ovarian; 84.9% with IGROV1 ovarian; -5.33% (active) in the assay on OVCAR-3 ovarian; 79.5% in the assay on NCI/ADR-RES ovarian.

As for `C=C(C)[C@@H]1CC[C@]2(C(=O)O)CC[C@]3(C)[C@H](CC[C@@H]4[C@@]5(C)C[C@@H](CC#Cc6ccc(C(C)=O)s6)[C@H](O)C(C)(C)[C@@H]5CC[C@]43C)[C@@H]12`, the growth with SK-MEL-2 melanoma was 51.9%; in the assay on EKVX NSCLC, 53.2%; with SN12C renal it was 68%; in the assay with UO-31 renal, 56.6%; with TK-10 renal, 49.6%; in the assay with ACHN renal, 47.9%. Besides, the growth in the assay with CAKI-1 renal is 40.7%; in the assay with A498 renal, -3.73% (active); with CCRF-CEM leukemia, 44.7%; in the assay with MOLT-4 leukemia it was 32.5%; in the assay on SR leukemia, 78.3%; in the assay on RPMI-8226 leukemia, 40%. For the same molecule, the growth with OVCAR-8 ovarian was 38.4%; in the assay with OVCAR-5 ovarian, 98%; with SK-OV-3 ovarian it was 27.7%; in the assay with IGROV1 ovarian it was 89.1%; with OVCAR-3 ovarian, 58.4%; in the assay on HS 578T breast it was 73.1%. Also, the growth in the assay with NCI/ADR-RES ovarian was 76.3%.

On to `O=C(O)c1cc2cc(OCc3ccccc3)ccc2[nH]1`, for which the growth in the assay with SK-MEL-2 melanoma is 39.9%; in the assay with EKVX NSCLC it was 87.3%; in the assay on SN12C renal, 97.1%; in the assay with UO-31 renal it was 74.4%; in the assay with TK-10 renal, 114%; in the assay with ACHN renal it was 98.7%. In addition, the growth with CAKI-1 renal is 82.3%; in the assay with A498 renal, 98%; in the assay on CCRF-CEM leukemia it was 98.4%; with MOLT-4 leukemia, 99.5%; with SR leukemia, 104%; with RPMI-8226 leukemia it was 94.3%. Moreover, the growth is 87.9% in the assay with OVCAR-8 ovarian; 109% in the assay with OVCAR-5 ovarian; 97.5% in the assay with OVCAR-4 ovarian; 94.7% with SK-OV-3 ovarian; 102% in the assay with OVCAR-3 ovarian; 97.1% in the assay on HS 578T breast. Further, in the assay on NCI/ADR-RES ovarian, the growth is 109%.

Take `O=C(CSc1nc2c(n1Nc1ccccc1)-c1ccccc1SC2)Nc1nccs1`: the growth in the assay with SK-MEL-2 melanoma was 102%; in the assay with EKVX NSCLC, 89.3%; with SN12C renal, 95.3%; with UO-31 renal, 63.1%; in the assay with TK-10 renal, 120%; with ACHN renal it was 95.2%. In addition, the growth in the assay with CAKI-1 renal was 73.7%; with A498 renal, 77%; with CCRF-CEM leukemia, 84.5%; in the assay with MOLT-4 leukemia, 82.5%; with SR leukemia it was 82.7%; in the assay with RPMI-8226 leukemia it was 90.7%. Moreover, the growth was 97.3% with OVCAR-8 ovarian; 103% with OVCAR-5 ovarian; 102% in the assay with OVCAR-4 ovarian; 109% in the assay with SK-OV-3 ovarian; 98.6% with OVCAR-3 ovarian; 93.5% in the assay with HS 578T breast. Further, the growth in the assay on NCI/ADR-RES ovarian is 90.4%.
